D1 antag: Antagonist of Human D 1 Dopamine Receptor: qHTS | D(1A) dopamine receptor (Homo sapiens), P21728 | HEK293 TREx D1 cells, calcium flux, dopamine EC80; stronger effect = lower value | activity change, negative = inhibition, % at 10 µM | 3.2% of 360,000 active | AID 504652, 2011; in the data active = activity change below about -30%; also: % is scaled to controls: 0 for no effect and ±100 for the full control effect
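HEK293 T-REx cells expressing inducible, force-coupled D1 receptor; no-wash Ca dye, 30–90 min RT. Cmpd → 180 s read at 1 Hz → EC80 DA → 180 s read.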
D1 agonist: Allosteric Agonists of the Human D1 Dopamine Receptor: qHTS | 1% of 360,000 active | HEK293 T-REx D1 cells, calcium flux, agonist mode | D(1A) dopamine receptor (Homo sapiens), P21728 | activation, % at 2 µM; in the data active = activation above about 30%; also: 0% is about no effect
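Inducible HEK293 T-REx D1 cells, force-coupled to calcium signalling, were plated at 4000 cells/well with tetracycline and held overnight at 30 C. After no-wash calcium dye loading, compound-evoked calcium rise over 180 s flagged agonists.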
DRD3 agonist: qHTS of D3 Dopamine Receptor Agonist: qHTS; 0.58% of 410,000 active; max activation, %; D3R DiscoveRx beta-arrestin cells, luminescence, 90 min; AID 652048, 2013; D(3) dopamine receptor (Homo sapiens), P35462; in the data active = max activation above about 30%; also: 0% is about no effect
Target sequence (P35462 whole entry, looked up): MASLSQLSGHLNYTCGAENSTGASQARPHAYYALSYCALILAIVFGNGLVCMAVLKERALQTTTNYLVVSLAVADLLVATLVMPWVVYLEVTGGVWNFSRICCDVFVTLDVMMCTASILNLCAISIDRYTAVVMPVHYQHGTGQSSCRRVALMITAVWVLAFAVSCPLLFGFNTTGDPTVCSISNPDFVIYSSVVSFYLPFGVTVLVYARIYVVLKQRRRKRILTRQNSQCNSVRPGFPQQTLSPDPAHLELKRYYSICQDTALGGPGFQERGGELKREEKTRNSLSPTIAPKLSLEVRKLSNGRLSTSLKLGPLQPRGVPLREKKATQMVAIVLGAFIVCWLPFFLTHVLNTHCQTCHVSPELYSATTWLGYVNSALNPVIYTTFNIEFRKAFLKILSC
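Cells at 1500/well, incubated overnight, then treated with pinned compounds (dopamine as control) for 90 min at 37 degrees C. DiscoveRx reagent added for 30 - 60 minutes at room temperature; luminescence read.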
D3 antag: qHTS of D3 Dopamine Receptor Antagonist: qHTS | D(3) dopamine receptor (Homo sapiens), P35462 | D3R cells, DiscoveRx beta-arrestin luminescence, antagonist mode; stronger effect = lower value | max response, negative = inhibition, % | 2.5% of 360,000 active; in the data active = max response below about -50%; inconclusive = no clear call, values can overlap the other calls; also: % is scaled to controls: 0 for no effect and ±100 for the full control effect
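Cells plated overnight at 1500 cells/well, then exposed to library compounds with dopamine controls for 90 minutes at 37 degrees C. DiscoveRx reagent added for 30–60 minutes at room temperature; luminescence read, quantitative HTS format.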
D1 potentiator: Potentiators of Human D1 Dopamine Receptor: qHTS; D(1A) dopamine receptor (Homo sapiens), P21728; HEK293 TREx D1 cells, calcium flux, dopamine EC20 potentiation; potentiation, % at 10 µM; 0.036% of 360,000 active; AID 504651, 2011; in the data active = potentiation above about 30%; also: 0% is about no effect
An asterisk follows results filed as active; ? = inconclusive; · = no result shown; ! = not active in a repeat. Shown are actives, neighbours in structure and some others; about 6% of the full set was active somewhere.

SMILES | D1 antag | D1 agonist | DRD3 agonist | D3 antag | D1 potentiator
CCc1cc(OCCCCNCc2ccccc2)ccc1Cl | -1 | 51* | -13 | ? | 9
C=C(C)C1CC=C(CN2CCC(C(=O)OCC)CC2)CC1 (configuration not stated) | 6 | 1 | -51 | -61* | -2
O=C(Nc1ncccc1O)c1ccc2c(c1)OCCO2 | 6 | 1 | 3 | 6 | -6
O=C(/C=C/c1cccc([N+](=O)[O-])c1)Nc1cccc(NC(=O)c2cccs2)c1 | -46* | 2 | 11 | 7 | 0
CCOC(=O)C1=CN(Cc2cccc(F)c2)S(=O)(=O)NC1c1ccc2ccccc2c1 (configuration not stated) | · | · | -18 | -59* | ·
O=C(CSc1ncccn1)n1c2c(c3ccccc31)CCCC2 | -43* | 6 | -8 | -10 | 0
O=C(Nc1cccc(F)c1)Nc1ccc2c(c1)CCC2 | -84* | 20 | -1 | 7 | -10
O=C(Nc1ccccc1Oc1ccccc1)[C@@H]1O[C@H](CO)[C@H](O)[C@H](O)[C@H]1O | · | · | -33 | -162* | ·
C[C@@H]1COC(=O)[C@H](NC(=O)OCC2c3ccccc3-c3ccccc32)C/C=C\C[C@@H](CC(=O)N[C@@H](CO)Cc2ccccc2)C(=O)N1 | · | · | -3 | 0 | ·
O=C(CSc1nc2c([nH]c3ccccc32)c(=O)n1-c1ccc(Cl)cc1)N1CCCCCC1 | -2 | 2 | 1 | · | -4
COc1cc2c(c(OCC(=O)NC(C)C)c1)C(=O)O[C@@H](C)CCCC(=O)CCCCC2 | -33* | 0 | 1 | 22 | -7
CCN(CC)c1ccc2ccc(=O)oc2c1 | -6 | 1 | 3 | 6 | -1
CC(C)N1CCc2c(sc(NC(=O)c3nc4ccccc4s3)c2C(N)=O)C1 | -11 | 2 | 6 | -19 | -6
CCOc1cc(C(=O)Nc2ccccc2N2CCN(S(C)(=O)=O)CC2)cc(OCC)c1OCC | -64* | 1 | 1 | 23 | -4
C=CCOC1=CS(=O)(=O)N(Cc2ccc(Br)cc2)c2ccc(Br)cc21 | · | · | 42* | -4 | ·
Cc1ccc(-n2c(=S)[nH]c3[nH]ncc3c2=O)cc1 | -31* | 3 | -1 | 13 | -4
OC(CCCN1CCC(O)(c2ccc(Cl)cc2)CC1)c1ccc(F)cc1 (configuration not stated) | -37* | 32* | -95 | -114* | -3
COc1cccc(NS(=O)(=O)c2ccc(Br)s2)c1 | -35* | 19 | -4 | ? | -4
COc1cc(-c2noc(-c3ccc(NC4CCCC4)c([N+](=O)[O-])c3)n2)cc(OC)c1OC | -30* | 10 | 4 | · | 1
COc1cccc(OC)c1OCCNCCO | -8 | 3 | -3 | -12 | -2
CC(=O)c1ccc(NC(=O)CCc2c(C)nc3c(c2C)c(=O)n(C)c(=O)n3C)cc1 | 1 | 1 | 0 | · | -1
Fc1ccc(CNC(=S)NC2CCCCCC2)cc1 | -36* | 15 | -9 | -17 | -6
Cc1ccc(/C=N/NC(=O)Cc2ccc(O)cc2)s1 | -33* | 3 | -11 | 0 | 4
Cc1ccc(N=C2C(=O)Nc3ccccc32)cc1C | -2 | 2 | -6 | 5 | 5
COc1ccc2c(c1)O[C@@H](c1cccc(C(F)(F)F)c1)[C@H](OC(=O)N[C@H]1CCCc3ccccc31)C2=O | 0 | 1 | · | · | -3
SMILES | D1 antag | D1 agonist | DRD3 agonist | D3 antag | D1 potentiator
CSc1ccc(S(=O)(=O)NCC(=O)OCC(=O)N(Cc2ccccc2)C(C)C)cc1[N+](=O)[O-] | -35* | 0 | -1 | -6 | -10
CC(C)C[C@H](NC(=O)Nc1cccc(Cl)c1)C(=O)O | -7 | 3 | 4 | -10 | -3
O=C(NCC1CCCO1)c1c[nH]c2ccc(S(=O)(=O)Nc3cccc(C(F)(F)F)c3)cc2c1=O (configuration not stated) | 12 | 0 | -5 | · | 2
Cc1ccc(Sc2cc(NCCCO)c([N+](=O)[O-])c3nonc23)cc1 | 2 | 10 | -1 | -10 | 3
Cc1c(C(=O)N2CCN(CCc3ccccc3)CC2)oc2ccccc12 | -32* | 2 | -26 | -86* | -3
O=c1c(N2CCc3ccccc3C2)csc2ccc(F)cc12 | 5 | 13 | -16 | · | -2
O=C(CC1C(=O)N(c2ccccc2)C(=O)N1CCC1=CCCCC1)Nc1ccc(F)cc1 (configuration not stated) | 1 | 2 | -5 | · | -4
Brc1ccc(CNCCCSc2nnnn2-c2ccccc2)cc1 | -4 | 95* | 9 | · | 1
C=CCNc1nc(Nc2ccc([N+](=O)[O-])cc2)nc(OCC)n1 | -55* | 3 | -8 | 5 | -9
CN(C)CCN(C(=O)C1CCN(S(=O)(=O)c2cccs2)CC1)c1nc2ccc(F)cc2s1 | 27 | 5 | -25 | -10 | -4
Cc1n[nH]c(=O)nc1NC1CCCCC1 | -44* | 0 | -3 | 11 | 2
COc1ccccc1N/C(=N/c1nc(C)cc(C)n1)NC(C)=O | -1 | 4 | · | · | -6
COc1ccc(C2NC(c3ccc(OC)cc3)C(C)C(=O)C2C)cc1 (configuration not stated) | -10 | 2 | 10 | -13 | -5
O=C(NCCCN1CCOCC1)c1cccs1 | -35* | 8 | -5 | 30 | 6
Cc1cccc(N2CCN(C(=O)CC(NC(=O)c3ccccc3)c3ccccc3)CC2C)c1 (configuration not stated) | -13 | 1 | 5 | -17 | -4
CCOC(=O)CC(NC(=O)c1cc2c(=O)n3cccc(C)c3nc2s1)c1ccc(OCC)c(OC)c1 (configuration not stated) | -11 | 6 | 1 | · | -1
COc1cc(C(=O)NCC(c2cccs2)N(C)C)cc(Cl)c1OC(C)C (configuration not stated) | 5 | 13 | -10 | -76* | -2
CSc1ccc(CCNC(=O)c2csc3c2CCCCC3)cc1 | -38* | 12 | -3 | · | -1
C=CCNCCCCOc1cccc(Br)c1 | -4 | 32* | -17 | -62* | -1
COc1cc(CN(C(=O)c2ccc(C)cc2)C2CCS(=O)(=O)C2)cc(OC)c1OC (configuration not stated) | -30* | 0 | 3 | · | -2
O=C(NCc1ccccn1)c1cc(-c2ccncc2)nc2ccccc12 | 1 | 1 | -9 | 2 | 3
O=C(CSc1nc2c(sc3ccccc32)c(=O)n1CCCN1CCCC1)NCC1CCCO1 (configuration not stated) | -5 | 3 | 0 | -57* | 6

Source: PubChem
